Here are results for 3 molecules from PubChem BioAssay (NCATS).

Results filed as inconclusive are left out. Entries that show only a call come without a potency. Active and inactive are the calls of the source. Calls come from the whole dose curve; as a rule, active = well fitted curve in the direction sought with a large enough effect; inconclusive = small, poorly fitted or top-dose-only effect, or another doubt; inactive = no such curve, though single readings can be large; an effect the other way counts as inactive or inconclusive.

Test [1] deals with Rap guanine nucleotide exchange factor 4 (Homo sapiens) (UniProt Q8WZA2). The experiment in a line: Confirmatory qHTS for agonist of cAMP-regulated guanine nucleotide exchange factor 4 (EPAC2) (AID 1645884).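 Note: nucleotide exchange releases bodipy-GDP from Rap1 and this lowers its fluorescence; nearly all actives have a fitted effect of over 65% in size.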 Background: qHTS replaces the single test concentration by a dilution series.
Rap guanine nucleotide exchange factor 4 (Homo sapiens), sequence (Q8WZA2 whole entry, looked up): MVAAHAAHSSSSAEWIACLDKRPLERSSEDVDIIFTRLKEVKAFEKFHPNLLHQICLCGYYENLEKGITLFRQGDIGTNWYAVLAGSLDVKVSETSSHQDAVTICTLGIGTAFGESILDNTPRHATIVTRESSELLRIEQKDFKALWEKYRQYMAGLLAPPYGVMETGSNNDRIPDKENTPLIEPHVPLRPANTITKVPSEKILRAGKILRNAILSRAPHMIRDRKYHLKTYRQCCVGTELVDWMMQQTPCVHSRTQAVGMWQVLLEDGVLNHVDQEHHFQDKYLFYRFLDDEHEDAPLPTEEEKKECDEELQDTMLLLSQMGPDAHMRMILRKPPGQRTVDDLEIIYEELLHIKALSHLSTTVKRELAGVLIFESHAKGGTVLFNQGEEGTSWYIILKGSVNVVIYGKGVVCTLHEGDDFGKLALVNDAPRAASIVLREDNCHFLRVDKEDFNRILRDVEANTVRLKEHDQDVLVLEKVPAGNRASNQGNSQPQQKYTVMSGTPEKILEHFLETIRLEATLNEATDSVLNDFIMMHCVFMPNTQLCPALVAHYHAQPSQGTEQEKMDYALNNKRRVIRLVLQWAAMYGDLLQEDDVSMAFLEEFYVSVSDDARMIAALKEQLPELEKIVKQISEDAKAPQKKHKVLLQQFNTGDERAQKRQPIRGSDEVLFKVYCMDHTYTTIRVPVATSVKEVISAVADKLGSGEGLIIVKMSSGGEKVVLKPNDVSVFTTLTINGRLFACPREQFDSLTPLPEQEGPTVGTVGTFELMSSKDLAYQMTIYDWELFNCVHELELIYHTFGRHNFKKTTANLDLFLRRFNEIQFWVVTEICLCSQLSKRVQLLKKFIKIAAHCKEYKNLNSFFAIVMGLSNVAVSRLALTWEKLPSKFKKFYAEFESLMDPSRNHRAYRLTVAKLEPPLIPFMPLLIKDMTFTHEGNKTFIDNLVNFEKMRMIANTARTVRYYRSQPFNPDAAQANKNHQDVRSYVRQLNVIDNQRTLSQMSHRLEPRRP
The target is the same in test [2]. The experiment in a line: Confirmatory qHTS for antagonist of cAMP-regulated guanine nucleotide exchange factor 4 (EPAC2) (AID 1645885). Note: nearly all actives have a fitted effect of over 25% in size.
Test [3] concerns the target Muscarinic acetylcholine receptor M1 (Rattus norvegicus) (UniProt P08482). The experiment in a line: qHTS Assay for Antagonists of Acetylcholine Muscarinic M1 Receptor: Kinetic Measurement of Intracellular Calcium Response (AID 943). Note: series mostly up to about 35 µM; nearly all actives have a fitted effect of over 75% in size. A digest of the protocol:
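CHO cells expressing rat M1 receptor, Fluo-4 loaded, preincubated 10 min with compound, then stimulated with EC80 carbachol (100 nM final). Kinetic calcium fluorescence over 4 min; response taken as peak over basal signal.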

Test [4] in a line: Cell Viability qHTS for small molecule stabilizers of the endoplasmic reticulum resident proteome (AID 1508629).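 Note: human SH-SY5Y neuroblastoma cells carrying the GLuc-SERCaMP reporter; compound exposure about 46 h in total before the viability read.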 Particulars: cell viability counter-screen, 100 nM thapsigargin for final 4 h.
Test [5] deals with Calcium and integrin-binding protein 1 (Homo sapiens) (UniProt Q99828). Description: Primary qHTS for Identification of Calcium Integrin Binding Protein 1 (CIB1) Competitor (AID 1508620).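 Note: GST tagged CIB1 binding a fluorescein labelled alphaIIb integrin peptide tracer; top concentration of the series differs between compounds.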 An outline of the steps:
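CIB1-GST (1 uM final) and compound incubated 15 min at room temperature before adding FITC-alphaIIb peptide tracer (100 nM final). Competition for binding read by fluorescence polarization (ex 480, em 540) after another 15 min at room temperature.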

Test [6] addresses Luciferin 4-monooxygenase (Photinus pyralis) (UniProt P08659). The experiment in a line: Primary firefly luciferase (FLuc) qHTS assay for identification of artifact compounds. (AID 1845220). Note: nearly all actives have a fitted effect of over 60% in size. An outline of the steps:
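Cell-free, 1536-well qHTS. Buffer pH 7.6 with 0.01% Tween-20 and 0.05% BSA; 10 uM D-luciferin, 10 uM ATP; 10 nM P. pyralis luciferase; luminescence after 5 min.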

A short description of test [7]: Primary fluorescence-based thiol-reactive (MSTI) qHTS assay for identification of artifact compounds. (AID 1845221).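 Note: series mostly up to about 54 µM; thiol-reactive compounds lower the probe fluorescence signal; nearly all actives have a fitted effect of over 65% in size.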 An outline of the steps: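 In PBS pH 7.4 with 2% DMSO, each compound met 4 uM MSTI for one hour at ambient temperature, shielded from light, before fluorescence detection.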
The subject of test [8] is Nanoluciferase (engineered Oplophorus gracilirostris luciferase). Description: Primary Nanoluciferase (NLuc) qHTS assay for identification of artifact compounds. (AID 1845222). Note: series mostly up to about 54 µM. A digest of the protocol:
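Compounds are pinned into diluted (1:55) conditioned medium of NLuc-expressing S16 cells and held 15 min at room temperature protected from light. Nano-Glo substrate follows, and luminescence is read 5 min later.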

Muscarinic acetylcholine receptor M1 (Rattus norvegicus), sequence (P08482 whole entry, looked up): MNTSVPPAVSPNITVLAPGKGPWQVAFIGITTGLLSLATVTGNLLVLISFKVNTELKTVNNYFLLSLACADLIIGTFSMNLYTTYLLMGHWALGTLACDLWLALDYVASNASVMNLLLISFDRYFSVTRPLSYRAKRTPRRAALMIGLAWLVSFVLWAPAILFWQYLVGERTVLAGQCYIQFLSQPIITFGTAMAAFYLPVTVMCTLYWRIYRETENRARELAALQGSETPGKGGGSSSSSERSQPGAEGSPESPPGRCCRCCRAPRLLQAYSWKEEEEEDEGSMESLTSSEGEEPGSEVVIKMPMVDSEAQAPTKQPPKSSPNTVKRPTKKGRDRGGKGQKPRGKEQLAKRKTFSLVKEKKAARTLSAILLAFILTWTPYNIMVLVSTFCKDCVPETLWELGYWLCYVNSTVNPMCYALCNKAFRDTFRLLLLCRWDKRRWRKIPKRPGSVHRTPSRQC
Calcium and integrin-binding protein 1 (Homo sapiens), sequence (Q99828 whole entry, looked up): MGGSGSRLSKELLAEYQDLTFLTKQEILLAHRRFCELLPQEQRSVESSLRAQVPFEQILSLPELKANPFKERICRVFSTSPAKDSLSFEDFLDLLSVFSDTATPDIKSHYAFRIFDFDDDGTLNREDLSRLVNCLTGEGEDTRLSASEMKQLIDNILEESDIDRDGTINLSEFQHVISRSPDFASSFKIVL

On to `CN1[C@@H]2CC(OC(=O)[C@H](CO)c3ccccc3)C[C@@H]1[C@H]1O[C@H]12` (stereo partly drawn), for which the molecule was called inactive in test [1]. For the same molecule, the Potency entry in test [2] was “inactive”.
Consider `C[C@]12CC3CC(N)(C1)C[C@@](C)(C3)C2`, for which the Potency entry in test [3] is “inactive”. The max response in test [4] was -0.737% (inactive).
Take `O=C(CCCCCCC(=O)Nc1ccc(C2OC(CSc3nc(-c4ccccc4)c(-c4ccccc4)o3)CC(c3ccc(CO)cc3)O2)cc1)NO` (stereo not drawn): the result in test [5] was inactive. The Potency entry in test [6], in test [7] and in test [8] was “inactive” in each case.
